Experimental data: PubChem BioAssay (Tox21)
Results filed as inconclusive are left out. Values without a mark were called inactive. Calls come from the whole dose curve; as a rule, active = well fitted cell-killing curve with a large enough effect in the repeat runs; inconclusive = weak or mixed curves; inactive = flat fitted curve, though single readings scatter.

Assay: qHTS RealTime-Glo MT Cell Viability Assay in HepG2 cells - 32 hour (AID 1224877); note: nearly all actives have a fitted effect of over 55% in size
Conditions: RealTime-Glo luminescence; series mostly up to 76.8 µM; activity change, negative = cytotoxic: at the top concentration
Excerpt: U.S. Tox21 Program National Center for Advancing Translational Sciences [NCATS] NIH Chemical Genomics Center [NCGC] U.S. Environmental Protection Agency [EPA] National Institutes of Environmental Health Sciences [NIEHS] National Toxicology Program [NTP] U.S. Food and Drug Administration [FDA] Tox21 Assay Overview: Measure of cell viability is critical in the cell-base assay. Analysis of cell viability is necessary for the characterization of cell responses to cytotoxic drugs and environmental stress. A RealTime-Glo MT Cell Viability Assay to monitor cell viability in real time of continues cell culture during 40 hours of compound treatment was used to screen Tox21 10K library compounds in HepG2 cells. The RealTime-Glo MT Cell Viability Assay is a nonlytic, homogeneous, bioluminescent method to measure cell viability in real time using a simple, plate-based method. The assay involves adding NanoLuc luciferase and a cell-permeant prosubstrate to cells in culture. Viable cells reduce the proprietary prosubstrate to generate a substrate for NanoLuc luciferase. This substrate diffuses from cells into the surrounding culture medium, where it is rapidly used by the NanoLuc Enzyme to produce a luminescent signal. The signal correlates with the number of viable cells, making the assay well suited for cytotoxicity studies.
Tox21 Assay Protocol Summary: The mixture of HepG2 cell suspension and reagents were dispensed at 600cells/6 ul/well in 1536-well tissue culture treated black solid bottom plates using a Multidrop dispenser. After the assay plates were incubated at a 37 C/5% CO2 incubator for 5 hours, 23 nL of compounds dissolved in DMSO, positive and negative controls was transferred to the assay plate by a pintool work station. The plates were incubated at 37 C for 40 hours. The luminescence intensity were measured at 0h, 8h, 16h, 24h, 32h and 40h time points using ViewLux plate reader during compound treatment.
% is set by controls: 0 for no effect and ±100 for the full control effect.

Structure (SMILES) | activity change, negative = cytotoxic
CCCn1cnc2c1c(=O)n(CCCCC(C)=O)c(=O)n2C | 0.0704% [at 35.3 µM]
Cc1oc(-c2ccccc2)nc1CCOc1cccc2c1ccn2CCC(=O)O | -7.02%
CC(C)Cc1ccc(C(C)C(=O)OCc2ccccn2)cc1 (stereo not given) | -11.6% [at 35.3 µM]
CCC(Cl)CCC(Cl)C(Cl)CC(Cl)C(Cl)C(Cl)CCl (stereo not given) | -3.55%
COCCCN1CCC(NC(=O)c2cc(Cl)c(N)c3c2OCC3)CC1 | -0.353% [at 35.3 µM]
CCOC(=O)C1=C[C@]2(CC)CCCN3CCc4c(n1c1ccccc41)[C@@H]32 | -7.74% [at 35.3 µM]
CC(C)OC(=O)C(C)N(C(=O)c1ccccc1)c1ccc(F)c(Cl)c1 (stereo not given) | -13.8%
CN(C)CCN(Cc1ccccc1)c1ccccn1 | -11.1% [at 35.3 µM]
CCOC(=O)COC(=O)c1cc(Oc2ccc(C(F)(F)F)cc2Cl)ccc1[N+](=O)[O-] | -2.52%
O=C(NCC1CN(c2ccc(N3CCOCC3=O)cc2)C(=O)O1)c1ccc(Cl)s1 (stereo not given) | -3.22% [at 35.3 µM]
C[N+]1(C)CCC(OC(=O)C(O)(c2ccccc2)C2CCCC2)C1 (stereo not given) | 3.49% [at 35.3 µM]
C[C@@H]1C[C@H]2O[C@@]3(O[C@@H]2C(C)(C)O)[C@H](O)[C@@]2(C)[C@@H]4CC[C@H]5C(C)(C)[C@@H](O[C@@H]6OC[C@@H](O)[C@H](O)[C@H]6O)CC[C@@]56C[C@@]46CC[C@]2(C)[C@@H]13 | -1.45% [at 35.3 µM]
CN(C)CCN(Cc1ccsc1)c1ccccn1 | 3.06% [at 35.3 µM]
CCC(=O)O[C@]1(C(=O)CCl)[C@@H](C)C[C@H]2[C@@H]3CCC4=CC(=O)C=C[C@]4(C)[C@@]3(F)[C@@H](O)C[C@@]21C | -22.5% [at 35.3 µM]
CCCCCCCCCCCc1ccccc1 | 1.08%
CC1(c2ccccc2)OC(C(=O)O)=CC1=O (stereo not given) | 3.01% [at 35.3 µM]
COc1ccc(C)cc1[N+](=O)[O-] | -0.0032%
Nc1ccc(S(=O)(=O)Nc2ccccc2)cc1 | -1.28% [at 35.3 µM]
Nc1ncn([C@H]2C[C@H](O)[C@@H](CO)O2)c(=O)n1 | 0.0076% [at 35.3 µM]
CCCCCCCCCCCC(=O)OC[C@@H](O)[C@H]1OC[C@H](OCCO)[C@H]1OCCO | -3.4%

Structure (SMILES) | activity change, negative = cytotoxic
Cc1cc(N)c2cc(NC(=O)Nc3ccc4nc(C)cc(N)c4c3)ccc2n1 | -3.98% [at 35.3 µM]
Cc1nn(C)c(Oc2ccccc2)c1/C=N/OCc1ccc(C(=O)OC(C)(C)C)cc1 | -12%
CC1=CC[C@H](C(C)C)C=C1 | -4.11%
CCOC(=O)C(F)(F)F | 0.653%
Nc1ccc([N+](=O)[O-])c(C(F)(F)F)c1 | 0.42% [at 35.3 µM]
Brc1c2ccccc2cc2ccccc12 | -3.06%
CN1Cc2cc(C(=O)N3CCC(C4CCNCC4)CC3)ccc2NC(CC(=O)O)C1=O (stereo not given) | 1.26% [at 35.3 µM]
C=C(C)C(=O)OCC | 0.447%
COc1ccc(C(=O)c2ccc(OC)cc2O)c(O)c1 | -12.5%
Cc1ncc(CO)c(C=O)c1O | -0.0367% [at 35.3 µM]
Nc1cccc([N+](=O)[O-])c1 | -0.326%
Nc1ccc(N)c2c1C(=O)c1ccccc1C2=O | -11.8%
CC(CC=O)c1ccccc1 (stereo not given) | 0.237%
CCc1cc(C2=C(C(=O)O)N(c3ccccc3C(F)(F)F)S(=O)(=O)c3ccccc32)cc2c1OCO2 | 0.339%
O=C(O)c1ccccc1Cl | 0.845%
C/C=C(/C(=C/C)c1ccc(OC(C)=O)cc1)c1ccc(OC(C)=O)cc1 | 1.2% [at 35.3 µM]
Cc1c(N)cccc1[N+](=O)[O-] | -0.528%
C/C=C/C=C/CO | 0.652%
Nc1cccc(S(=O)(=O)c2cccc(N)c2)c1 | 0.567%
Cc1ccc(C(C)OC(=O)C2(C)CCC(C(=O)O)C2(C)C)cc1 (stereo not given) | 2.58% [at 35.3 µM]
